PubChem BioAssay (NCATS)
Several values for one entry are separate records, joined by “and”; a condition that tells them apart may be missing. Identical values can stand only once. Records with an inconclusive call do not appear. Values without a mark were called inactive. Activity calls are given as the source filed them. The call rests on the fitted dose curve; in most records, active means well fitted curve in the direction sought with a large enough effect; inconclusive means small, poorly fitted or top-dose-only effect, or another doubt; inactive means no such curve, though single readings can be large; an effect the other way counts as inactive or inconclusive.

Columns and labels:
[1] = target: Aldehyde dehydrogenase, mitochondrial (Homo sapiens) (UniProt P05091); assay: qHTS for Inhibitors of the Aldehyde Dehydrogenase Family (ALDH2) Primary screen (AID 2061308); further: nearly all actives have a fitted effect of over 55% in size; further: potency means the concentration at half of the fitted maximal effect
[2] = BET inhibitor-based combinations targeting novel dependencies in MECOM-rearranged (r) AML: SET-2 cell line (AID 2202231); settings: SET-2 AML cells viability, CellTiter-Glo luminescence, 48 h; viability: stronger effect = lower value, concentration not given here; further: nearly all actives have a fitted effect of over 35% in size; further: potency means the concentration at half of the fitted maximal effect;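 on viability: plate controls were DMSO treated cells for no effect and wells without cells for full effect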
Method in brief: (§1)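 Cells were plated at 500 per well and exposed to an 11-point dose series of each drug for 48 hr. Viability was measured by CellTiter-Glo luminescence, normalized to DMSO and empty-well controls, and summarized as AUC and per-cell-line Z-AUC.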

[3] = BET inhibitor-based combinations targeting novel dependencies in MECOM-rearranged (r) AML: OCI-AML3 cell line (AID 2202232); settings: Potency: OCI-AML3 viability; further: nearly all actives have a fitted effect of over 35% in size; further: potency means the concentration at half of the fitted maximal effect
Method in brief: as §1

[4] = BET inhibitor-based combinations targeting novel dependencies in MECOM-rearranged (r) AML: HNT-34 cell line (AID 2202234); further: nearly all actives have a fitted effect of over 35% in size; further: potency means the concentration at half of the fitted maximal effect
Method in brief: (§2)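 Activity is given as area under the curve and as Z-AUC, mean-centred within each cell line. It comes from 11-point dose curves normalized to DMSO and empty wells. CellTiter-Glo luminescence was read after 48 hr drug exposure of 500 cells/well.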

[5] = BET inhibitor-based combinations targeting novel dependencies in MECOM-rearranged (r) AML: UCSD-AML1 cell line (AID 2202235); further: nearly all actives have a fitted effect of over 40% in size; further: potency means the concentration at half of the fitted maximal effect
Method in brief: as §2

[6] = BET inhibitor-based combinations targeting novel dependencies in MECOM-rearranged (r) AML: AML-191 cell line (AID 2202236; further: nearly all actives have a fitted effect of over 35% in size; further: potency means the concentration at half of the fitted maximal effect)
Method in brief: as §1

[7] = BET inhibitor-based combinations targeting novel dependencies in MECOM-rearranged (r) AML: AML-194 cell line (AID 2202237; further: nearly all actives have a fitted effect of over 40% in size; further: potency means the concentration at half of the fitted maximal effect)
Method in brief: as §1

[8] = target: Retinaldehyde dehydrogenase 3 (Homo sapiens) (UniProt P47895); assay: qHTS for Inhibitors of the Aldehyde Dehydrogenase Family (ALDH1A3) Primary screen (AID 2061315);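 further: plate controls were DMSO vehicle for no effect and reference inhibitor for full effect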
[9] = target: Retinaldehyde dehydrogenase 3 (Homo sapiens) (UniProt P47895); assay: qHTS for Inhibitors of the Aldehyde Dehydrogenase Family (ALDH1A3) Confirmatory screens (AID 2061311); further: nearly all actives have a fitted effect of over 60% in size; further: potency means the concentration at half of the fitted maximal effect
[10] = BET inhibitor-based combinations targeting novel dependencies in MECOM-rearranged (r) AML: MV-4-11 cell line (AID 2202233); further: potency means the concentration at half of the fitted maximal effect; nearly all actives have a fitted effect of over 45% in size
Method in brief: as §2

[11] = target: Aldehyde dehydrogenase 1A1 (Homo sapiens) (UniProt P00352); assay: qHTS for Inhibitors of the Aldehyde Dehydrogenase Family (ALDH1A1) Confirmatory screens (AID 2061316); further: potency means the concentration at half of the fitted maximal effect; nearly all actives have a fitted effect of over 65% in size
[12] = target: Retinal dehydrogenase 2 (Homo sapiens) (UniProt O94788); assay: qHTS for Inhibitors of the Aldehyde Dehydrogenase Family (ALDH1A2) Confirmation screens (AID 2061314); further: potency means the concentration at half of the fitted maximal effect; nearly all actives have a fitted effect of over 65% in size

Compound: COc1ccc2[nH]c(S(=O)Cc3ncc(C)c(OC)c3C)nc2c1 (stereo not given)
- Potency [1]: inactive
- viability [2]: 97.7%
- Potency [3]: inactive
- Potency [4]: inactive
- Potency [5]: inactive
- Potency [6]: inactive
- Potency [7]: inactive

Compound: CC(C)NC(=O)COc1cccc(-c2nc(Nc3ccc4[nH]ncc4c3)c3ccccc3n2)c1
- Potency [1]: inactive
- Potency [8]: inactive
- Potency [5]: inactive
- Potency [7]: 16.6 µM (active)

Compound: COc1ccc(Cl)cc1NC(=O)c1cc2nc(-c3ccc(C)cc3)cc(C(F)(F)F)n2n1
- Potency [9]: inactive

Compound: COc1ccccc1-c1cnc2n[nH]c(-c3ccccc3C)c2n1
- Potency [9]: inactive

Compound: Cn1cc(-c2cnn3c(N)c(Br)c(C4CCCNC4)nc23)cn1 (stereo not given)
- Potency [1]: inactive
- Potency [10]: 468 nM (active)
- Potency [4]: 10.5 µM (active)
- Potency [5]: 5.25 µM (active)

Compound: CNC(=O)c1cccc(-c2ccc(C(C)(C)C#N)cc2)n1
- Potency [9]: 8.91 µM (active)

Compound: Cc1cnc(Nc2ccc(F)cc2Cl)nc1-c1c[nH]c(C(=O)NC(CO)c2cccc(Cl)c2)c1 (stereo not given)
- Potency [1]: inactive
- Potency [10]: 296 nM (active)

Compound: Cc1cccc(-c2cccc(CN)c2)c1
- Potency [9]: inactive

Compound: Cc1c[nH]c2ncnc(N3CCC(CN)(C(=O)Nc4cccc(OC(=O)N(C)C)c4)CC3)c12
- Potency [1]: inactive
- Potency [8]: inactive
- Potency [10]: 1.86 µM (active) and 1.05 µM (active)
- Potency [5]: inactive

Compound: O=C(CC1CCOCC1)NCc1ccc(N2CCOCC2)cc1
- Potency [9]: inactive

Compound: COc1ccc(C2(C(=O)NCc3ccccc3)CCOCC2)cc1
- Potency [9]: inactive

Compound: Cc1c(NC(=O)OCC2COCCN2)cn2ncnc(Nc3ccc4c(cnn4Cc4cccc(F)c4)c3)c12 (stereo not given)
- Potency [1]: inactive
- Potency [8]: inactive
- Potency [10]: 18600 nM (active)
- Potency [5]: inactive
- Potency [6]: 23.5 µM (active)

Compound: O=C(c1ccc(/C=C/c2n[nH]c3ccccc23)cc1)N1CCNCC1
- Potency [1]: inactive
- Potency [8]: inactive
- Potency [10]: 132 nM (active)
- Potency [4]: 3.72 µM (active)
- Potency [5]: 3.32 µM (active)
- Potency [6]: 2.95 µM (active)

Compound: COc1cc(CNC(=O)c2ccc(NC(=O)N3CCCCc4ccccc43)cc2)cc(OC)c1OC
- Potency [9]: inactive

Compound: CC(=O)Nc1ccc(CN2CCCC(N3CCN(c4ccccc4)CC3)C2)cc1 (stereo not given)
- Potency [9]: inactive

Compound: COCCOc1ccc(C(=O)N[C@@H]2CN(C(=O)NCc3ccccc3)CCC[C@H]2O)cc1
- Potency [9]: inactive

Compound: Cc1ccnc(NC(=S)N2CCN(c3cc(Cl)cc(Cl)c3)CC2)c1
- Potency [1]: 2.24 µM (active)
- Potency [11]: 5.65 µM (active)

Compound: COc1ccc(NC(=O)N2CCC(CC(=O)NCc3ccccc3)C2)cc1OC (stereo not given)
- Potency [9]: inactive

Compound: COc1ccc(-c2nc3ccccc3c(=O)n2Cc2ccccc2)cc1OCc1ccc(NC(C)=O)cc1
- Potency [9]: 22.5 µM (active)

Compound: N#Cc1ccccc1NC(=O)Cn1cnc2onc(-c3cccc(F)c3)c2c1=O
- Potency [9]: inactive

Compound: CCn1c(=O)c(-c2ccc(Cl)cc2Cl)cc2cnc(Nc3ccc(N4CCNCC4)c(F)c3)nc21
- Potency [1]: inactive
- Potency [8]: inactive
- Potency [10]: 525 nM (active)
- Potency [4]: 0.105 µM (active)
- Potency [5]: 0.525 µM (active)

Compound: Cc1ccc(-n2c(=O)c3c(cnn3C)n(CC(=O)Nc3cccc(Cl)c3)c2=O)cc1
- Potency [9]: inactive

Compound: C=CC(=O)Nc1cccc(Nc2nc(Nc3ccc(N4CCN(C(C)=O)CC4)cc3OC)ncc2C(F)(F)F)c1
- Potency [1]: inactive
- Potency [2]: 14.8 µM (active)
- Potency [3]: 18.6 µM (active)
- Potency [10]: 2950 nM (active)
- Potency [4]: 4.17 µM (active)
- Potency [5]: 5.9 µM (active)
- Potency [6]: 9.34 µM (active)

Compound: O=C(Nc1ccc(Oc2ccccc2)cc1)c1ccc(F)c(S(=O)(=O)N2CCN(c3cccc(Cl)c3)CC2)c1
- Potency [9]: inactive

Compound: CCc1ccc(O)c(C(=O)c2cnc3cc(-c4ccc(C)cc4)nn3c2)c1
- Potency [9]: inactive

Compound: Cc1ccc(S(=O)(=O)Nc2cc(S(=O)(=O)c3ccc(C)cc3)c(O)c3cccnc23)cc1
- Potency [9]: 1.13 µM (active)
- Potency [12]: 2.01 µM (active)
- Potency [11]: 1.42 µM (active)

Compound: Nc1ccc(CNc2ccc([S+](=O)([O-])Nc3nccs3)cc2)c(O)c1
- Potency [9]: 5.04 µM (active)
- Potency [12]: 17.9 µM (active)
- Potency [11]: 3.18 µM (active)

Compound: Cc1c(C(=O)OC[C@H]2CCCO2)[nH]c2c1C(=O)CC(c1ccco1)C2 (stereo not given in full)
- Potency [9]: 12.7 µM (active)
- Potency [12]: 4 µM (active)
- Potency [8]: inactive
- Potency [11]: 1.42 µM (active)

Compound: NC(=O)c1cccc(-c2cnc3c(O)ccc(C(=O)O)c3c2)c1
- Potency [9]: 11.3 µM (active)
- Potency [12]: 4.49 µM (active)
- Potency [8]: inactive
- Potency [11]: 8.96 µM (active)

Compound: COc1ccc(-c2ccc(C)cc2)cc1CC(=O)N(C)C(C)c1ccco1 (stereo not given)
- Potency [9]: 2.01 µM (active)
- Potency [12]: 6.31 µM (active)
- Potency [11]: 11.3 µM (active)

Compound: COC(=O)CCSC/C=C(\C)CCn1cc(CCc2ccc(-c3ccccc3)cc2)nn1
- Potency [9]: 8.96 µM (active)
- Potency [8]: inactive
- Potency [11]: 4.49 µM (active)

Compound: Cc1ccc(-c2ccnc(N3CCC(C(N)=O)CC3)n2)cc1
- Potency [9]: 5.04 µM (active)
- Potency [8]: inactive

Compound: CC(=O)Nc1ccc(OCc2cccc(-c3nc4ccccc4c(=O)n3Cc3ccco3)c2)cc1
- Potency [9]: 15.8 µM (active)
- Potency [12]: 7.98 µM (active)
- Potency [8]: inactive
- Potency [11]: 2.83 µM (active)

Compound: N#Cc1cccc(OC2=NS(=O)(=O)c3ccccc32)c1
- Potency [9]: 12.7 µM (active)
- Potency [8]: inactive
- Potency [11]: 5.04 µM (active)
